These results are taken from PubChem BioAssay (NCATS).

SMILES strings stand for the structures. Inconclusive results are not listed. Calls of active or inactive are those of the source. Calls come from the whole dose curve; as a rule, active = well fitted curve in the direction sought with a large enough effect; inconclusive = small, poorly fitted or top-dose-only effect, or another doubt; inactive = no such curve, though single readings can be large; an effect the other way counts as inactive or inconclusive.

One test deals with ATS189. Description: qHTS profiling for inhibitors of Plasmodium falciparum proliferation (AID 504749). Note: nearly all actives have a fitted effect of over 60% in size. Note: potency is the fitted concentration of half-maximal effect. Particulars: P. falciparum in erythrocytes, SYBR Green DNA, 72 h; series mostly up to 12.8 µM. Summed up:
(§1)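 Three-day growth assay of blood-stage parasites in erythrocytes (0.3% parasitemia, 2.5% hematocrit) at 37 C, 5% CO2, quantified by SYBR Green DNA staining after overnight detergent lysis.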

In another test the test system is ATS95. Described as above. As to conditions: P. falciparum in erythrocytes, SYBR Green DNA, 72 h; series mostly up to 12.8 µM. An outline of the steps: as §1
Another test has as its system CP185. The test is described as above. Particulars: P. falciparum in erythrocytes, SYBR Green DNA, 72 h; series mostly up to 12.8 µM. Summed up: as §1
A further test deals with CP201. Described as above. As to conditions: P. falciparum in erythrocytes, SYBR Green DNA, 72 h; series mostly up to 12.8 µM. Summed up:
as §1

In a further test the test system is CP203. The test is described as above. As to conditions: P. falciparum in erythrocytes, SYBR Green DNA, 72 h; series mostly up to 12.8 µM. Summed up: as §1
A further test concerns CP237. The test is described as above. As to conditions: P. falciparum in erythrocytes, SYBR Green DNA, 72 h; series mostly up to 12.8 µM. Summed up: as §1
In the next test the test system is CP247. The test is described as above. Particulars: P. falciparum in erythrocytes, SYBR Green DNA, 72 h; series mostly up to 12.8 µM. Summed up:
as §1

A further test has as its system CP260. The test is described as above. As to conditions: P. falciparum in erythrocytes, SYBR Green DNA, 72 h; series mostly up to 12.8 µM. Summed up:
as §1

A further test has as its system CP262. The test is described as above. As to conditions: P. falciparum in erythrocytes, SYBR Green DNA, 72 h; series mostly up to 12.8 µM. An outline of the steps:
as §1

For another test, the system named is CP265. The description is as above. As to conditions: P. falciparum in erythrocytes, SYBR Green DNA, 72 h; series mostly up to 12.8 µM. An outline of the steps:
as §1

The subject of the next test is CP266. Described as above. As to conditions: P. falciparum in erythrocytes, SYBR Green DNA, 72 h; series mostly up to 12.8 µM. An outline of the steps: as §1
Another test deals with CP325. The description is as above. As to conditions: P. falciparum in erythrocytes, SYBR Green DNA, 72 h; series mostly up to 12.8 µM. Summed up:
as §1

Another test deals with DIV17. Described as above. As to conditions: P. falciparum in erythrocytes, SYBR Green DNA, 72 h; series mostly up to 12.8 µM. An outline of the steps: as §1
The next test relates to DIV30. The description is as above. Particulars: P. falciparum in erythrocytes, SYBR Green DNA, 72 h; series mostly up to 12.8 µM. An outline of the steps:
as §1

Another test deals with Dd2. The test is described as above. As to conditions: P. falciparum in erythrocytes, SYBR Green DNA, 72 h; series mostly up to 12.8 µM. Summed up:
as §1

The subject of another test is ICS. Described as above. As to conditions: P. falciparum in erythrocytes, SYBR Green DNA, 72 h; series mostly up to 12.8 µM. Summed up: as §1
The test system of the next test is PAD. The test is described as above. As to conditions: P. falciparum in erythrocytes, SYBR Green DNA, 72 h; series mostly up to 12.8 µM. An outline of the steps: as §1
For another test, the system named is TAB165. The test is described as above. Particulars: P. falciparum in erythrocytes, SYBR Green DNA, 72 h; series mostly up to 12.8 µM. An outline of the steps:
as §1

In the next test the test system is CP286. The test is described as above. As to conditions: P. falciparum in erythrocytes, SYBR Green DNA, 72 h; series mostly up to 12.8 µM. An outline of the steps:
as §1

A short description of test [1]: S16 Schwann cell viability assay (CellTiter-Glo assay) (AID 624031). Note: nearly all actives have a fitted effect of over 70% in size. Summed up:
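Native S16 rat Schwann cells in DMEM/10% FBS without phenol red were incubated overnight, then exposed to compounds for 24 h at 37 °C/5% CO2. Viability was read as ATP luminescence (CellTiter-Glo), normalized to no-cell wells and DMSO (0%).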
For orientation: ATP-based viability assays read luminescence as a measure of living cells.

Regarding `CN(C/C=C\c1ccccc1)Cc1cccc2ccccc12`, the Potency entry with ATS189, with ATS95, in the test on CP185, in the test on CP201, in the test on CP203 and in the test with CP237 was “inactive” in each case. For the same compound, the Potency entry in the test with CP247, in the test with CP260, in the test with CP262, in the test with CP265, with CP266 and in the test with CP325 was “inactive” each time. The Potency result in the test with DIV17, in the test with DIV30, in the test with Dd2, in the test on PAD and in the test with TAB165 was “inactive” in each case. In addition, in the test on ICS, the Potency is 11.2 µM (active).

Consider `CN1CCN([C@@H](c2ccccc2)c2ccc(Cl)cc2)CC1`, for which the Potency entry in the test on CP185, in the test with CP237, in the test on CP247, in the test with CP260, in the test on CP262 and with CP266 was “inactive” throughout. Further, the Potency entry with CP286 and in the test on CP325 was “inactive” each time. Also, the Potency in the test with ICS is 3.16 µM (active).

In the case of `OCCN1CCN(CCC=C2c3ccccc3Sc3ccc(Cl)cc32)CC1`, the Potency result in the test with CP203 and in the test on CP266 was “inactive” throughout. In addition, the Potency in the test with CP286 was 3.55 µM (active); in the test on Dd2 it was 3.98 µM (active); with ICS it was 4.47 µM (active).

Turning to `CO[C@H]1[C@@H](OC(N)=O)[C@H](O)[C@@H](Oc2ccc3c(O)c(NC(=O)c4ccc(O)c(CC=C(C)C)c4)c(=O)oc3c2C)OC1(C)C`, the call in test [1] was inactive. Besides, the Potency result in the test with ATS189, with ATS95, with CP185, with CP201, in the test with CP203 and in the test with CP237 was “inactive” each time. The Potency result with CP247, in the test on CP260, in the test with CP262, in the test with CP265, in the test with CP286 and with CP325 was “inactive” each time. Further, the Potency result in the test with DIV17, in the test on DIV30, in the test with Dd2, in the test on ICS, with PAD and in the test on TAB165 was “inactive” in each case.

Take `CN(C)CCOC(=O)[C@@H](c1ccccc1)C1(O)CCCC1`: in test [1], the result was inactive. In addition, the Potency result in the test with ATS189, with ATS95, in the test on CP185, with CP201, with CP203 and in the test on CP262 was “inactive” in each case. Besides, the Potency result with CP265, in the test on CP286, in the test with CP325, in the test with DIV17, in the test on DIV30 and in the test with ICS was “inactive” each time. For the same compound, the Potency entry with PAD and with TAB165 was “inactive” in each case. Further, the Potency in the test with CP237 is 8.91 µM (active).

For the compound `CCOC(=O)O[C@]1(C(=O)COC(=O)CC)CC[C@@H]2[C@@H]3CCC4=CC(=O)C=C[C@@]4(C)[C@H]3[C@H](O)C[C@]21C`, the call in test [1] was inactive. In addition, the Potency result in the test with ATS189, in the test on ATS95, in the test with CP185, in the test on CP201, in the test on CP203 and in the test on CP237 was “inactive” throughout. Besides, the Potency entry with CP247, in the test with CP260, in the test with CP262, in the test on CP265, in the test on CP266 and in the test with CP286 was “inactive” each time. The Potency result with CP325, with DIV17, in the test on DIV30, in the test on Dd2, with ICS and with PAD was “inactive” throughout. In addition, in the test with TAB165, the Potency result is “inactive”.

Turning to `O=C1O[C@H](CN2CCOCC2)CN1/N=C\c1ccc([N+](=O)[O-])o1`, the call in test [1] was inactive. Besides, the Potency entry in the test with ATS189, in the test with ATS95, with CP201, in the test on CP203, in the test with CP247 and in the test with CP262 was “inactive” each time. In addition, the Potency result with CP266, in the test with CP325, in the test on DIV17 and with DIV30 was “inactive” in each case.

As to `CC[C@H](Cc1c(I)cc(I)c(N)c1I)C(=O)O`, the compound was classed as inactive in test [1]. In addition, the Potency entry in the test with ATS189, with ATS95, in the test with CP185, with CP201, in the test on CP203 and in the test with CP237 was “inactive” throughout. In addition, the Potency entry with CP247, in the test with CP260, with CP262, in the test with CP265, with CP266 and in the test with CP286 was “inactive” in each case. For the same compound, the Potency result in the test with CP325, in the test on DIV17, in the test on DIV30, with Dd2, in the test on ICS and with PAD was “inactive” in each case. Further, the Potency entry with TAB165 is “inactive”.

As to `Clc1ccc(CC[C@H](Cn2ccnc2)Sc2c(Cl)cccc2Cl)cc1`, in test [1], the result was inactive. In addition, the Potency was 6.42 µM (active) with CP203; 4.05 µM (active) with DIV17; 5.73 µM (active) in the test on DIV30; 3.55 µM (active) in the test on Dd2; 1.41 µM (active) in the test with ICS; 3.55 µM (active) in the test on PAD. In the test on TAB165, the Potency is 1.26 µM (active).

As to `Clc1ccc([C@H](Cn2ccnc2)OCc2csc3c(Cl)cccc23)c(Cl)c1`, the result in test [1] was inactive. For the same compound, the Potency in the test on CP203 was 5.73 µM (active); in the test with CP237, 3.16 µM (active); with DIV17, 7.21 µM (active); in the test with DIV30, 5.1 µM (active); in the test on Dd2, 3.55 µM (active); with ICS, 2 µM (active). Further, the Potency in the test on PAD was 3.55 µM (active); with TAB165, 2.24 µM (active). Moreover, the Potency result in the test on CP262 and in the test on CP266 was “inactive” each time.

On to `C[N+]12CCC(CC1)[C@@H](OC(=O)C(O)(c1ccccc1)c1ccccc1)C2`, for which the outcome in test [1] was inactive. For the same compound, the Potency entry with ATS189, in the test on ATS95, in the test on CP185, with CP237, in the test with CP247 and with CP260 was “inactive” each time. The Potency entry in the test with CP262, in the test with CP265, with CP266, in the test on CP286, in the test with CP325 and with Dd2 was “inactive” throughout. In addition, the Potency entry with ICS, in the test with PAD and in the test on TAB165 was “inactive” each time.

`CC[C@](C)(CN(C)C)OC(=O)c1ccccc1`: the compound was called inactive in test [1]. The Potency entry in the test with ATS189, in the test with ATS95, with CP185, with CP201, in the test on CP247 and with CP260 was “inactive” throughout. Also, the Potency result in the test on CP262, with CP265, in the test with CP266, in the test on CP286, with CP325 and in the test with DIV17 was “inactive” in each case. For the same compound, the Potency entry with DIV30, in the test on ICS, in the test with PAD and in the test on TAB165 was “inactive” each time. For the same compound, the Potency in the test on Dd2 is 5.01 µM (active).

In the case of `CC(=C(CCOP(=O)(O)O)SC(=O)c1ccccc1)N(C=O)Cc1cnc(C)nc1N`, the compound was classed as inactive in test [1]. Moreover, the Potency result with ATS189, with ATS95, in the test on CP185, in the test with CP201, in the test on CP203 and in the test with CP237 was “inactive” in each case. Further, the Potency entry in the test with CP247, in the test with CP260, in the test with CP262, in the test on CP265, in the test with CP266 and with CP286 was “inactive” in each case. Further, the Potency result in the test on CP325, with DIV17, in the test with DIV30, with Dd2, with ICS and with PAD was “inactive” in each case. Besides, in the test with TAB165, the Potency entry was “inactive”.
